Laboratory results as given in the supplement of paper PMC10127200.
Counter-ions that a name gives are not always drawn.

Assays:
Assay in all cases: Euclidean distance of Cell Painting phenotypic profile (signed KS, 77 features) to DMSO centroid (dimensionless distance); 5 or 10 uM (library dependent); higher = stronger phenotypic change vs DMSO (phenoactivity)
Conditions in all cases: 48 h
[1] = test system: 786-O
Procedure, shortened: (§1)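 Phenoactivity is computed as Euclidean distance to the median vehicle profile. The profiles, drawn from 77 Harmony features scored as signed Kolmogorov-Smirnov statistics versus same-plate vehicle wells, were corrected for plate position, correlation-weighted and replicate-averaged at the top dose. Stained cells were imaged confocally at 20X (9 fields/well) after 48 h with library compounds at 10 or 5 uM, 0.1% DMSO final, in five cancer lines and a healthy fibroblast line.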

[2] = test system: A549
Procedure, shortened: as §1

[3] = test system: DU145
Procedure, shortened: as §1

[4] = test system: FB
Procedure, shortened: as §1

[5] = test system: HEPG2
Procedure, shortened: as §1

[6] = test system: OVCAR4
Procedure, shortened: as §1

Row | SMILES | Euclidean distance [1] | Euclidean distance [2] | Euclidean distance [3] | Euclidean distance [4] | Euclidean distance [5] | Euclidean distance [6]
1 | Cn1cc(-c2ccc3nnc(Sc4ccc5ncccc5c4)n3n2)cn1 | 1.56 | 2.02 | 1.64 | 0.87 | 0.766 | 0.987
2 | CC(C)NCC(O)COc1ccc(CC(N)=O)cc1 (configuration not stated) [Atenolol] | 1.33 | 0.613 | 0.819 | 0.889 | 1.22 | 0.667
3 | NCCS(=O)(=O)O [Taurine] | 1.5 | 0.858 | 1.34 | 0.921 | 0.768 | 1.35
4 | C/C=C1/[C@H](O[C@@H]2O[C@H](CO)[C@@H](O)[C@H](O)[C@H]2O)OC=C(C(=O)OC)[C@H]1CC(=O)OCCc1ccc(O)c(O)c1 [Oleuropein] | 0.802 | 0.844 | 0.63 | 0.971 | 0.64 | 1.46
5 | O=C(Nc1nc(-c2cc(Cl)cs2)c(N2CCN(C3CCCCC3)CC2)s1)c1cnc(N2CCC(C(=O)O)CC2)c(Cl)c1 [Avatrombopag] | 1.81 | 0.802 | 1.84 | 0.858 | 1.41 | 1.05
6 | Cc1cc(C(=O)Nc2nc3cccc(Cl)c3n2[C@@H]2CCCCN(C(=O)/C=C/CN(C)C)C2)ccn1 [Nazartinib (EGF816. NVS-816)] | 1.87 | 1.93 | 1.67 | 3.18 | 2.99 | 1.9
7 | Clc1ccc(COC(Cn2ccnc2)c2ccc(Cl)cc2Cl)cc1 (configuration not stated) [Econazole] | 1.06 | 1.25 | 0.98 | 1.02 | 1.09 | 0.709
8 | CCC(=O)NS(=O)(=O)c1ccc(-c2c(-c3ccccc3)noc2C)cc1 [Parecoxib Sodium] | 0.662 | 0.521 | 0.541 | 0.844 | 0.676 | 0.905
9 | O=C1NC(=O)/C(=C/c2ccc3nccc(-c4ccncc4)c3c2)S1 | 1.74 | 2.75 | 2 | 1.86 | 0.698 | 2.91
10 | Oc1cccc(-c2nc(N3CCOCC3)c3oc4ncccc4c3n2)c1 | 1.25 | 3.67 | 1.5 | 2.89 | 0.936 | 2.62
11 | O=C1CN(/N=C/c2ccc(-c3ccc([N+](=O)[O-])cc3)o2)C(=O)N1 [Dantrolene sodium] | 0.573 | 0.503 | 1.37 | 0.968 | 0.758 | 1.01
12 | NCCS [2-Aminoethanethiol] | 1.12 | 0.781 | 1.46 | 0.594 | 0.508 | 1.1
13 | CCCCOCCOCCOCc1cc2c(cc1CCC)OCO2 [Piperonyl butoxide] | 0.659 | 1.99 | 0.875 | 0.892 | 1.06 | 1.04
14 | Cc1ccc(C)c(OCCCC(C)(C)C(=O)O)c1 [Gemfibrozil] | 1.23 | 0.801 | 1.51 | 1.06 | 1.97 | 1.02
15 | Cc1ccc(NS(=O)(=O)c2cccc(C#N)c2)c2[nH]cc(C#N)c12 | 1.84 | 2.34 | 1.67 | 1.89 | 2.04 | 2.09
16 | Cc1oc(=O)oc1CN1CCN(c2cc3c(cc2F)c(=O)c(C(=O)O)c2n3C(C)S2)CC1 (configuration not stated) [Prulifloxacin (NM441. AF 3013)] | 1.38 | 0.71 | 0.968 | 0.785 | 1.9 | 0.841
17 | N=C(N)NCCC[C@H](N)C(=O)O [L-Arginine HCl (L-Arg)] | 1.3 | 0.522 | 0.828 | 0.796 | 0.566 | 1.14
18 | CC(CN(C)C)CN1c2ccccc2Sc2ccccc21 (configuration not stated) [Alimemazine Tartrate] | 1.33 | 1.55 | 1.73 | 2.43 | 2.13 | 1.33
19 | COc1cc(CNC(=O)CCCCC=CC(C)C)ccc1O [Capsaicin(Vanilloid)] | 1.06 | 1.47 | 1.35 | 0.876 | 0.778 | 1.44
20 | CC(=O)OCC(CCn1cnc2cnc(N)nc21)COC(C)=O [Famciclovir] | 1 | 0.742 | 0.892 | 0.846 | 0.598 | 1.57
21 | O=C(N/N=C/c1ccc(O)c(O)c1)c1cc2ccccc2cc1O [Dynasore] | 0.917 | 1.21 | 0.791 | 0.928 | 1.13 | 0.791
22 | CC(C)(C)C(O)/C=C/c1ccc2c(c1)OCO2 (configuration not stated) [Stiripentol] | 0.796 | 0.894 | 1.07 | 0.983 | 0.456 | 0.801
23 | CN(C)CCN(Cc1ccccc1)c1ccccn1 [Tripelennamine HCl] | 1.42 | 0.863 | 0.966 | 1.05 | 0.581 | 1.72
24 | COc1cccc2c1C(=O)c1c(O)c3c(c(O)c1C2=O)C[C@@](O)(C(=O)CO)C[C@@H]3O[C@H]1C[C@H](N)[C@@H](O)[C@H](C)O1 [Epirubicin HCl] | 3.54 | 4.33 | 3.92 | 5.12 | 4.78 | 4.83

Row | SMILES | Euclidean distance [1] | Euclidean distance [2] | Euclidean distance [3] | Euclidean distance [4] | Euclidean distance [5] | Euclidean distance [6]
25 | COc1cc2/c(=N/c3ccc(Br)cc3F)nc[nH]c2cc1OCC1CCN(C)CC1 [Vandetanib (ZD6474)] | 1.3 | 2.59 | 2.38 | 2.66 | 1.7 | 2.94
26 | CCOC(=O)CC(=O)N1CCSC1COc1ccccc1OC (configuration not stated) [Moguisteine] | 1.45 | 0.946 | 1.1 | 0.84 | 1.08 | 1.01
27 | N#Cc1ccc(C(c2ccc(C#N)cc2)n2cncn2)cc1 [Letrozole] | 3.04 | 1.88 | 1.67 | 3.14 | 1.48 | 2.31
28 | CC(C)c1c(C(=O)Nc2ccccc2)c(-c2ccccc2)c(-c2ccc(F)cc2)n1CC[C@@H](O)C[C@@H](O)CC(=O)O [atorvastatin] | 1.57 | 1.35 | 3.44 | 3.29 | 0.836 | 1.24
29 | Cc1cc(Nc2ccc(NC(=O)c3ccc(Nc4ccnc5ccccc45)cc3)cc2)nc(N)n1 | 1.66 | 3.02 | 1.42 | 5.18 | 0.532 | 3.29
30 | C/C=C(/C)C(=O)O[C@H]1[C@H](OC(C)=O)[C@@]2(CO)C(CC1(C)C)C1=CCC3[C@@]4(C)CCC(O[C@@H]5O[C@H](C(=O)O)[C@@H](O[C@@H]6O[C@H](CO)[C@@H](O)[C@H](O)[C@H]6O)[C@H](O)[C@H]5O[C@@H]5O[C@H](CO)[C@@H](O)[C@H](O)[C@H]5O)[C@](C)(CO)C4CC[C@@]3(C)[C@]1(C)C[C@H]2O.C/C=C(\C)C(=O)O[C@H]1[C@H](OC(C)=O)[C@@]2(CO)C(CC1(C)C)C1=CCC3[C@@]4(C)CCC(O[C@@H]5O[C@H](C(=O)O)[C@@H](O[C@@H]6O[C@H](CO)[C@@H](O)[C@H](O)[C@H]6O)[C@H](O)[C@H]5O[C@@H]5O[C@H](CO)[C@@H](O)[C@H](O)[C@H]5O)[C@](C)(CO)C4CC[C@@]3(C)[C@]1(C)C[C@H]2O (some centres not stated) [Escin] | 1.14 | 0.784 | 0.972 | 1.18 | 0.678 | 1.24
31 | CN(C)N(C)C(=O)[C@@]1(Cc2ccccc2)CCCN(C(=O)[C@@H](Cc2c[nH]c3ccccc23)NC(=O)C(C)(C)N)C1 [Anamorelin] | 1.33 | 0.796 | 0.841 | 1.59 | 0.82 | 0.802
32 | Cc1ccc(C(=O)c2ccc(CC(=O)O)n2C)cc1 [Tolmetin] | 1.07 | 0.65 | 0.844 | 1.14 | 0.964 | 0.922
33 | Oc1ccc([C@H]2COc3cc(O)ccc3C2)cc1 (racemic) | 1.39 | 0.796 | 1.27 | 0.952 | 0.464 | 0.928
34 | COc1c(C)cnc(Cn2cnc3c(Cl)nc(N)nc32)c1C | 3.02 | 3.08 | 3.08 | 3.34 | 4.24 | 3.08
35 | Cn1cc(C(=O)[C@@H]2CCc3[nH]cnc3C2)c2ccccc21 [Ramosetron Hydrochloride] | 1.07 | 0.965 | 0.791 | 1.34 | 0.731 | 1.41
36 | NC[C@H]1O[C@H](O[C@H]2[C@H](O)[C@@H](O[C@H]3O[C@H](CO)[C@@H](O)[C@H](N)[C@H]3O)[C@H](N)C[C@@H]2N)[C@H](N)C[C@@H]1O [Tobramycin] | 0.897 | 1.31 | 1.34 | 0.987 | 0.563 | 1.4
37 | N#CC[C@H](C1CCCC1)n1cc(-c2ncnc3[nH]ccc23)cn1 | 2.03 | 1.27 | 1.36 | 1.23 | 0.819 | 0.709
38 | C[C@]12CC[C@@H]3c4ccc(O)cc4CC[C@H]3[C@@H]1CC[C@@H]2O [Estradiol] | 1.17 | 0.515 | 2.36 | 1.1 | 0.515 | 1.04
39 | COc1ccc(C2C(=O)c3ccccc3C2=O)cc1 [Anisindione] | 0.89 | 0.546 | 1.76 | 1.61 | 0.828 | 0.667
40 | C[C@H]1O[C@@H](O[C@H]2CC[C@@]3(C)[C@@H](CC[C@]4(C)[C@@H]3C=C[C@]35OC[C@@]6(CCC(C)(C)C[C@H]63)[C@@H](O)C[C@]54C)[C@]2(C)CO)[C@H](O)[C@@H](O[C@@H]2O[C@H](CO)[C@@H](O)[C@H](O)[C@H]2O)[C@H]1O [Saikosaponin A] | 1.06 | 2.42 | 2.17 | 1.52 | 0.854 | 2.14
41 | CCN(CC)C(=O)N1CCN(C)CC1 [Diethylcarbamazine citrate] | 0.755 | 0.674 | 0.703 | 0.826 | 0.536 | 1.14
42 | COc1ccnc(C[S+]([O-])c2nc3cc(OC(F)F)ccc3[nH]2)c1OC (configuration not stated) [Pantoprazole] | 1.16 | 0.522 | 0.784 | 0.822 | 1.62 | 1.62
43 | CCCC(=O)[O-].[Na+] [Sodium butyrate] | 1.42 | 0.966 | 1.17 | 1.13 | 0.665 | 1.51
44 | CCCOc1ccc2[nH]c(NC(=O)OC)nc2c1 [Oxibendazole] | 2.66 | 2.7 | 3.08 | 2.55 | 1.73 | 2.58
45 | CC(=O)[C@@]1(O)CC[C@H]2[C@@H]3C[C@H](C)C4=CC(=O)C=C[C@]4(C)[C@@]3(F)[C@@H](O)C[C@@]21C [Fluorometholone] | 0.819 | 2.59 | 1.54 | 1.73 | 1.04 | 1.8
46 | OC(CCN1CCCCC1)(c1ccccc1)C1CCCCC1 (configuration not stated) [Trihexyphenidyl hydrochloride] | 1.04 | 1.1 | 0.794 | 0.849 | 1.17 | 2.16
47 | O=C(O)c1cccc(-c2noc(-c3ccccc3F)n2)c1 [Ataluren (PTC124)] | 1.05 | 0.791 | 1.17 | 1.13 | 0.816 | 1.51
